Sampled rows, rich in hits. Any-hit rate of the full collection: about 4.5%.
Rpn11 inh = Rpn11 (PSMD14) deubiquitinase inhibitors, primary screen, biochemical, fluorescence polarization, uHTS | AID 588493, 2011 | inhibition, % at 20 µM | 360,000 tested, 0.59% active | human 26S proteasome, Ub4-pepOG fluorescence polarization; 20S core pre-blocked with epoxomicin | 26S proteasome non-ATPase regulatory subunit 14 (Homo sapiens), O00487;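 active means inhibition at 20 µM, scaled to each plate's controls, above about 33%, limit read from the data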
Target sequence (O00487 whole entry, looked up): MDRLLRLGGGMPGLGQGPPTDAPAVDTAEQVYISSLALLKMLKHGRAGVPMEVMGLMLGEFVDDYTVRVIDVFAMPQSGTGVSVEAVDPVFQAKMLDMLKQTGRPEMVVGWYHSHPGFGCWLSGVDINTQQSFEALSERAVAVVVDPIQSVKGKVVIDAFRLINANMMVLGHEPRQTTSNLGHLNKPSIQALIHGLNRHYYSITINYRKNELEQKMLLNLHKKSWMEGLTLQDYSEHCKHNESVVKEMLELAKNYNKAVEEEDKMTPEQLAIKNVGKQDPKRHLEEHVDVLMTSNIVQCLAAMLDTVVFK
GRIN3A LBD mod = binders of NR3A ligand-binding domain, primary screen, biophysical, differential scanning fluorimetry, uHTS; Tm shift relative to glycine control, % at 25 µM; 340,000 tested, 2.5% active; AID 1259313, 2017; NR3A LBD differential scanning fluorimetry, Tm shift; 0% = protein alone, 100% = glycine-bound protein; Glutamate receptor ionotropic, NMDA 3A (GRIN3A) ligand-binding domain;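 active means melting temperature shift of at least 10% of the positive control shift, at one fixed dose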
EBNA-1 inhibitor = EBNA-1 DNA-binding inhibitors, primary screen, biochemical, fluorescence polarization; 300,000 tested, 0.34% active; inhibition, % at 14.8 µM; in the data active means inhibition above about 28%
ZTA DNA inh = blocks Epstein-Barr virus ZTA, an EBNA-1 counter-screen; P03206; ZTA-DNA binding, fluorescence polarization; inhibition, % at 11 µM; 320,000 tested, 0.15% active; in the data active means inhibition above about 33%
Target sequence (P03206 whole entry, looked up): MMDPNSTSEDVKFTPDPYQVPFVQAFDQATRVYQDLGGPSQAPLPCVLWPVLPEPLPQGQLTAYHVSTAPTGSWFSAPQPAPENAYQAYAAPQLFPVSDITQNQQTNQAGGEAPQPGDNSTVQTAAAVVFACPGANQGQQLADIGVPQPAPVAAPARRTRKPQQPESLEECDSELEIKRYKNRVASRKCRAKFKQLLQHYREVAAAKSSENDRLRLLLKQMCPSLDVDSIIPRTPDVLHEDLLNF
TPT1 inhibitor = Candida albicans TPT1 enzyme inhibitors, primary screen, biochemical, fluorescence polarization. tRNA 2'-phosphotransferase TPT1 (Candida albicans SC5314). inhibition, % at 5 µM. 300,000 tested, 0.81% active. recombinant caTPT1, FP RNA substrate dephosphorylation;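 active means inhibition above the mean of all tested compounds plus 3 SD, set per screening campaign, cut at about 24% in these data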;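 further: plate controls were DMSO alone for no effect and ferristatin control at 100 nM for full effect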
dFosB activator = activators of delta FosB homodimer, primary screen, biochemical, fluorescence polarization, TAMRA-CDK5 oligo, single point. purified delta FosB; percent of positive-control signal above neutral wells. activation, % at 25 µM. 340,000 tested, 0.99% active. AID 493131, 2011;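 active means mean activation above about 17%, with every replicate also reaching it, limit read from the data, passing the limit was not always enough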
EBNA-1 confirm = EBNA-1 DNA-binding inhibitors, retest, confirmation, biochemical, fluorescence polarization, triplicate; shares compounds with EBNA-1 inhibitor; Recombinant EBNA-1 DBD, Cy5-DNA fluorescence polarization; inhibition, % at 14.8 µM; 830 tested, 35% active; AID 2292, 2010;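 active means mean inhibition across replicates above a set limit taken from the earlier primary screen, cut at about 28% in these data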;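 further: plate controls were EBNA-1 protein with DMSO for no effect and wells lacking EBNA-1 for full effect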
ZTA counter trip = EBV Zta DNA binding inhibitors, counter-screen for EBNA-1 inhibitor project, biochemical, fluorescence polarization, triplicate. shares compounds with EBNA-1 inhibitor. inhibition, % at 11.1 µM. Zta-ZRE DNA binding, Cy5 fluorescence polarization. 830 tested, under 10 active;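 active means mean inhibition over triplicates above a set limit taken from the primary EBNA-1 screen, cut at about 37% in these data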;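 further: purified full length Zta protein with Cy5 labeled ZRE DNA probe; 0% = Zta with DMSO and 100% = wells lacking Zta protein; inhibitors lower polarization by freeing the labeled DNA probe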
* hit, by the source's call; ? = inconclusive; · = no result given.

SMILES	Rpn11 inh	GRIN3A LBD mod	EBNA-1 inhibitor	ZTA DNA inh	TPT1 inhibitor	dFosB activator	EBNA-1 confirm	ZTA counter trip
Cn1c2ccccc2c2cnn(CC(=O)Nc3ccccc3Br)c(=O)c21	8	2	32*	7	2	7	11	-2
CCOc1ccc([C@@H]2CC=C(C(=O)O)CN2S(=O)(=O)c2ccc(C)cc2)cc1	-1	5	9	0	-1	-4	·	·
C=C(C)CNC(=O)c1ccc2nc(Cc3ccc(OC)cc3)oc2c1	0	-5	-3	-16	1	0	·	·
O=S(=O)(NCc1ccccc1)c1ccc(S(=O)(=O)N(Cc2cccs2)CC2CCCO2)cc1 (stereo not given)	2	-3	35*	17	0	9	27	20
O=C(CSc1ccc(Br)cc1)NCC1CCCO1 (stereo not given)	-5	1	5	-12	-3	-2	·	·
Cc1cccc(OCc2nnc(SCC(=O)Nc3cc(C)on3)n2C)c1	-3	-1	31*	-4	-5	?	8	14
Cc1ccc(S(=O)(=O)N2CCOCC2)cc1NC(=O)CSc1nc2ccccc2c(=O)n1Cc1ccccc1	-1	14*	33*	-2	-2	0	13	18
CCc1cccc(NC(=O)CCCn2nc(C)c3c(C)n(-c4ccccc4)nc3c2=O)c1	-10	-1	5	18	1	-16	·	·
Cc1ccc2c(c1)N(C(=O)CCC(=O)NC1CCCCCC1)CC(C)O2 (stereo not given)	2	-4	-10	-8	-3	-7	·	·
N#C/C(=C/Nc1ccccc1F)S(=O)(=O)c1ccc(Cl)cc1	0	-4	0	3	-9	0	·	·
O=C(CSc1nc2ccccc2c(=O)n1-c1ccccc1)c1cccc([N+](=O)[O-])c1	-1	-1	32*	6	0	-6	27	0
CNS(=O)(=O)c1cccc(C(=O)OCC(=O)Nc2ccc(-c3nc4ccc(C)cc4s3)cc2)c1	18	2	103*	23	6	8	81*	26
COC(=O)c1cc(NC(=O)C2CCCN(S(=O)(=O)c3c(C)n[nH]c3C)C2)cc(C(=O)OC)c1 (stereo not given)	·	·	28*	-9	-3	·	18	0
O=C(COc1ccccc1)NCc1ccc(-n2cccc2)cc1	4	-1	92*	-6	-2	0	42*	16
CCOc1ccc2nc(NCCNC(=O)Nc3ccccc3)c(C#N)cc2c1	-10	-5	34*	4	-2	14	18	-13
O=C(CSc1cn(Cc2ccccc2)c2ccccc12)Nc1nccs1	0	-3	36*	2	-1	-13	8	6
COc1ccc(CCNC(=O)c2ccc3c(c2)NC(=O)C(C(C)C)N3)cc1OC (stereo not given)	0	-6	9	9	-1	-9	·	·
CCOc1ccc(-n2c(=O)c3sccc3n(CC(=O)Nc3cccc(OC)c3)c2=O)cc1	-22	0	52*	-5	-1	10	31*	-3
COc1ccc(-c2ccc(C#N)c(SCC(=O)NCCc3ccccc3)n2)cc1OC	5	0	28*	-1	1	?	-5	0
O=C(CCS(=O)(=O)c1ccc(Br)cc1)NC1CCCCCC1	-1	-1	14	-2	-3	-2	·	·
Cc1ccc(CN(c2ccc(C(=O)NCc3ccc4c(c3)OCO4)cc2)S(C)(=O)=O)cc1	5	-10	35*	2	-2	-3	14	-3
CCOC(=O)CC(NC(=O)C1c2ccccc2Oc2ccccc21)c1ccccc1Cl (stereo not given)	9	2	102*	-6	-3	-2	4	-21
Cc1sc2nc(SCC(=O)Nc3cccc(S(N)(=O)=O)c3)[nH]c(=O)c2c1C	13	-6	·	·	·	3	·	·
COc1ccc(CNC(=O)C2CCN(S(=O)(=O)c3ccc(Br)s3)CC2)cc1	-3	0	-5	-6	0	-11	·	·
Cc1ccc2nc(-c3ccc(NC(=O)CN4C(=O)NC(C)(c5ccc(OC(F)F)cc5)C4=O)cc3)sc2c1 (stereo not given)	-1	35*	40*	8	4	14	18	9
SMILES	Rpn11 inh	GRIN3A LBD mod	EBNA-1 inhibitor	ZTA DNA inh	TPT1 inhibitor	dFosB activator	EBNA-1 confirm	ZTA counter trip
Cc1ccc(Nc2nc(N)c([N+](=O)[O-])c(NCc3ccco3)n2)cc1	-1	-3	-3	6	1	8	·	·
O=C(NCc1ccccc1CN1CCCC1)c1cccc(S(=O)(=O)N2CCOCC2)c1	-5	1	·	4	·	-4	·	·
NC1=NC(c2ccc(F)cc2)n2c(nc3ccccc32)N1 (stereo not given)	-4	9	-10	-2	3	2	·	·
COc1cc(OC)cc(-c2c(C#Cc3ccsc3)c3cc(-c4ccc(OC)nc4)ccc3n2C)c1	15	-1	·	20	·	-3	·	·
CCc1cc2cccc(C)c2nc1SCC(=O)NNC(=O)c1ccco1	-7	-1	8	5	-1	-8	·	·
COCCCNC(=O)/C=C/c1ccc(Cl)cc1Cl	1	6	5	4	-4	-10	·	·
CCOc1cc(NS(=O)(=O)c2ccc(NC(C)=O)cc2)c(OCC)cc1NC(=O)c1cccs1	-4	-11	41*	-4	2	-5	28*	-12
Cc1cc(N/N=C/c2ccc(N(C)C)cc2)nc(NCc2ccccc2)n1	-4	-8	-11	-18	-1	8	·	·
CCOC(=O)c1ccc(NC(=O)c2cccc(S(=O)(=O)N3c4ccccc4CC3C)c2)s1 (stereo not given)	-6	25*	40*	-13	2	-17	10	-1
S=C(NCCSCc1ccccc1Cl)Nc1ccccc1	-4	7	10	3	-6	-5	·	·

Screens (PubChem)
